Assay results reported in the supplement of paper PMC10338343.
± gives the standard deviation.

test system: MILI (PIWIL2) piRISC loaded with piRNA #1 (26 nt); test: pre-steady-state target cleavage rate (min^-1); guide: piRNA #1 5'p-UGAGGUAGUAGGUUGUAUAGUAUCCA; higher = faster piRNA-guided slicing of the target; conditions: auxiliary factor: 500 nM mouse GTSF1
Method in brief: (§1)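 Sequencing of uncleaved targets, normalised to depth and to weakly complementary targets, was the readout of this Cleave-'n-Seq assay. A transcribed, DNA-blocked target RNA library (0.1 nM) was mixed with 1 nM active affinity-purified piRISC carrying one synthetic guide, with or without 500 nM GTSF1 partner protein, in HEPES–potassium acetate buffer at 33 °C for 0–8 or 0–960 min. Three trials were pooled, k3 was capped at 0.0001 min^-1, and a burst-and-steady-state fit gave the pre-steady-state cleavage rate.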

Row | Sequence | pre-steady-state target cleavage rate
1 | GGAGACCAUACUAUACAUCCUACUACGUCA | 0.158 ± 0.027
2 | GGAGACCAUACUAUACAACCUGCUACCUCA | 0.0337 ± 0.0076
3 | GGAGACCUAUGAUAUGUUGCUACUACCUA | < 0.0001
4 | GGAGACGAAACAAUACAACCUACUACCUCA | 0.167 ± 0.026
5 | GGAGAGCAUACUAAACAACCUACUACCUCA | 0.158 ± 0.015
6 | GGAGUCGAUACUAUACAUCCUACUACCUCA | 0.313 ± 0.017
7 | GGAGAGCAUACUAUACAACCUACAACCUCA | 0.133 ± 0.015
8 | GGAGAGGAUACUUUACAACCUACUAGCUCA | 0.0731 ± 0.013
9 | GGAGACCUAAUUAUACAACCUACUACCUCA | 0.0979 ± 0.011
10 | GGAGAGGAUACUAUACAACCUACUUGCUCA | 0.00476 ± 0.0029
11 | GGAGUGGAUAGUAUACAACGUACUACCUCA | 0.0168 ± 0.0038
12 | GGAGACCUUACUAUACAACGUACUACGUCA | 0.00879 ± 0.0038
13 | GGAGACGAUACUAUAGAAGCUACUACCUCA | 0.16 ± 0.014
14 | GGAGAGGAAACAAUACAACCUACUACCUCA | 0.186 ± 0.018
15 | GGAGAGGAUACUAAUACAACCUACUACCUCA | 0.147 ± 0.011
16 | GGAGACGAUACAAUACAACCUACUACCUGA | 0.116 ± 0.015
17 | GGAGUGGAUACUAUACAAUCUACUACCUCA | 0.127 ± 0.009
18 | GGAGAGGAUACAAUACAUCCUACUACCUCA | 0.239 ± 0.021
19 | GGAGACCUUAGAAUACAACCUACUACCUCA | 0.011 ± 0.004
20 | GGAGACCAUACUAUACACCUACUACCUCA | 0.0288 ± 0.0078

Row | Sequence | pre-steady-state target cleavage rate
21 | GGAGACCUAUCUAAUACAACCUACUACCUCA | 0.0342 ± 0.0069
22 | GGAGACGAUACUAUACAACCAAGUACCUCA | 0.00441 ± 0.0027
23 | GGAGUGGAUACUAUACUACGUACUACCUCA | 0.042 ± 0.0043
24 | GGAGUGGAUACUAUACAACCUACUACGCUCA | 0.111 ± 0.015
25 | GGAGACCUAACUAUCCAACCUACUACCUCA | 0.208 ± 0.038
26 | GGAGACGAUUCUAUACAACCUACAACCUCA | 0.164 ± 0.013
27 | GGAGAGGAUACAUUACAACCUACUACCUCA | 0.148 ± 0.012
28 | GGAGACCUAUCUAUACAACCUACUACCUUCA | 0.139 ± 0.017
29 | GGAGACCAUACUAUACAACCUACUACCUCA [g2:g23:cont:t1A] | 0.178 ± 0.023
30 | GGAGACCUAUCUAUACAACCUACUACGUCA | 0.0507 ± 0.008
31 | GGAGAGGAUACUAUACAACCUACUUACCUCA | 0.162 ± 0.015
32 | GGAGACCAAACUAUACAACCUACUUCCUCA | 0.0841 ± 0.035
33 | GGAGACCAUACUAUACAUCCUACAACCUCA | 0.208 ± 0.019
34 | GGAGACCAUUCUAUACAACCUACUUCCUCA | 0.0522 ± 0.0086
35 | GGAGACCUUACUAUACAACGUACUUCCUCA | 0.0242 ± 0.0053
36 | GGAGAGGAUACUAUACAAACCUACUACCUCA | 0.00683 ± 0.0028
37 | GGAGUGGAUACUAUUCAACCUACUAGCUCA | 0.0538 ± 0.0095
38 | GGAGUGCUUACUAUACAACCUACUACCUCA | 0.162 ± 0.0091
39 | GGAGAGGAUACUUUACAACCUACAACCUCA | 0.11 ± 0.016
40 | GGAGACGAUACUAUAGAACCUACUUCCUCA | 0.0055 ± 0.0044

test system: EfPiwi piRISC loaded with piRNA #1 (26 nt); test: pre-steady-state target cleavage rate (min^-1); auxiliary factor: 500 nM Ephydatia muelleri Gtsf1; guide: piRNA #1 5'p-UGAGGUAGUAGGUUGUAUAGUAUCCA; MIWI and MILI are mouse PIWI proteins and EfPiwi is from a freshwater sponge; tags in brackets are library labels; higher = faster piRNA-guided slicing of the target; conditions: not given
Method in brief: as §1

Row | Sequence | pre-steady-state target cleavage rate
41 | GGAGACCAUACUAUACAUCCUACUACGUCA | 0.00585 ± 0.0034
42 | GGAGACCAUACUAUACAACCUGCUACCUCA | 0.0759 ± 0.029
43 | GGAGACCUAUGAUAUGUUGCUACUACCUA | < 0.0001
44 | GGAGACGAAACAAUACAACCUACUACCUCA | 0.00789 ± 0.0038
45 | GGAGAGCAUACUAAACAACCUACUACCUCA | 0.00417 ± 0.0033
46 | GGAGUCGAUACUAUACAUCCUACUACCUCA | 0.0165 ± 0.007
47 | GGAGAGCAUACUAUACAACCUACAACCUCA | 0.0026 ± 0.0017
48 | GGAGAGGAUACUUUACAACCUACUAGCUCA | 0.00183 ± 0.0016
49 | GGAGACCUAAUUAUACAACCUACUACCUCA | 0.0144 ± 0.0065
50 | GGAGAGGAUACUAUACAACCUACUUGCUCA | 0.00478 ± 0.0023
51 | GGAGUGGAUAGUAUACAACGUACUACCUCA | 0.00231 ± 0.0021
52 | GGAGACCUUACUAUACAACGUACUACGUCA | 0.00267 ± 0.0018
53 | GGAGACGAUACUAUAGAAGCUACUACCUCA | 0.00294 ± 0.0013
54 | GGAGAGGAAACAAUACAACCUACUACCUCA | 0.00675 ± 0.004
55 | GGAGAGGAUACUAAUACAACCUACUACCUCA | 0.128 ± 0.048
56 | GGAGACGAUACAAUACAACCUACUACCUGA | 0.0025 ± 0.0015
57 | GGAGUGGAUACUAUACAAUCUACUACCUCA | 0.105 ± 0.038
58 | GGAGAGGAUACAAUACAUCCUACUACCUCA | 0.00771 ± 0.0035
59 | GGAGACCUUAGAAUACAACCUACUACCUCA | 0.00613 ± 0.0038
60 | GGAGACCAUACUAUACACCUACUACCUCA | 0.00694 ± 0.0042

Row | Sequence | pre-steady-state target cleavage rate
61 | GGAGACCUAUCUAAUACAACCUACUACCUCA | 0.00579 ± 0.004
62 | GGAGACGAUACUAUACAACCAAGUACCUCA | 0.00215 ± 0.0019
63 | GGAGUGGAUACUAUACUACGUACUACCUCA | 0.00381 ± 0.0021
64 | GGAGUGGAUACUAUACAACCUACUACGCUCA | 0.00482 ± 0.0021
65 | GGAGACCUAACUAUCCAACCUACUACCUCA | 0.00727 ± 0.004
66 | GGAGACGAUUCUAUACAACCUACAACCUCA | 0.00277 ± 0.0012
67 | GGAGAGGAUACAUUACAACCUACUACCUCA | 0.007 ± 0.0035
68 | GGAGACCUAUCUAUACAACCUACUACCUUCA | 0.0604 ± 0.023
69 | GGAGACCAUACUAUACAACCUACUACCUCA [g2:g23:cont:t1A] | 0.0141 ± 0.0046
70 | GGAGACCUAUCUAUACAACCUACUACGUCA | 0.00352 ± 0.0031
71 | GGAGAGGAUACUAUACAACCUACUUACCUCA | 0.00951 ± 0.004
72 | GGAGACCAAACUAUACAACCUACUUCCUCA | 0.00317 ± 0.0029
73 | GGAGACCAUACUAUACAUCCUACAACCUCA | 0.00248 ± 0.0024
74 | GGAGACCAUUCUAUACAACCUACUUCCUCA | 0.00372 ± 0.0035
75 | GGAGACCUUACUAUACAACGUACUUCCUCA | 0.00315 ± 0.0021
76 | GGAGAGGAUACUAUACAAACCUACUACCUCA | 0.0671 ± 0.028
77 | GGAGUGGAUACUAUUCAACCUACUAGCUCA | 0.0025 ± 0.0021
78 | GGAGUGCUUACUAUACAACCUACUACCUCA | 0.0694 ± 0.025
79 | GGAGAGGAUACUUUACAACCUACAACCUCA | 0.00228 ± 0.0015
80 | GGAGACGAUACUAUAGAACCUACUUCCUCA | 0.00251 ± 0.0022
